TLR9-MyD88 block = inhibitors of TLR9-MyD88 association in cells, primary screen, cell-based, CHO, BLA complementation, fluorescence; CCF4 FRET ratio; 0.21% of 340,000 active; inhibition, % at 4.98 µM; Toll-like receptor 9 (Homo sapiens) + Myeloid differentiation primary response protein …;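 active means inhibition above the mean over all tested compounds plus 3 SD, cut at about 21% in these data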;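 further: 0% = DMSO only wells and 100% = clavulanate BLA inhibitor control wells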
TLR4 MyD88 comp = inhibitors of TLR4-MyD88 association in cells, primary screen, cell-based, HeLa CL3-4, BLA complementation, FRET ratio; HeLa CL3-4 TLR4/MyD88 BLA complementation; 0.18% of 200,000 active; Toll-like receptor 4 (Homo sapiens) + Myeloid differentiation primary response protein …; inhibition, % at 8.4 µM; AID 861, 2007; in the data active means inhibition above about 25%;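 further: 0% = vehicle and 100% = reference inhibitor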
Target sequence (O00206 whole entry, looked up): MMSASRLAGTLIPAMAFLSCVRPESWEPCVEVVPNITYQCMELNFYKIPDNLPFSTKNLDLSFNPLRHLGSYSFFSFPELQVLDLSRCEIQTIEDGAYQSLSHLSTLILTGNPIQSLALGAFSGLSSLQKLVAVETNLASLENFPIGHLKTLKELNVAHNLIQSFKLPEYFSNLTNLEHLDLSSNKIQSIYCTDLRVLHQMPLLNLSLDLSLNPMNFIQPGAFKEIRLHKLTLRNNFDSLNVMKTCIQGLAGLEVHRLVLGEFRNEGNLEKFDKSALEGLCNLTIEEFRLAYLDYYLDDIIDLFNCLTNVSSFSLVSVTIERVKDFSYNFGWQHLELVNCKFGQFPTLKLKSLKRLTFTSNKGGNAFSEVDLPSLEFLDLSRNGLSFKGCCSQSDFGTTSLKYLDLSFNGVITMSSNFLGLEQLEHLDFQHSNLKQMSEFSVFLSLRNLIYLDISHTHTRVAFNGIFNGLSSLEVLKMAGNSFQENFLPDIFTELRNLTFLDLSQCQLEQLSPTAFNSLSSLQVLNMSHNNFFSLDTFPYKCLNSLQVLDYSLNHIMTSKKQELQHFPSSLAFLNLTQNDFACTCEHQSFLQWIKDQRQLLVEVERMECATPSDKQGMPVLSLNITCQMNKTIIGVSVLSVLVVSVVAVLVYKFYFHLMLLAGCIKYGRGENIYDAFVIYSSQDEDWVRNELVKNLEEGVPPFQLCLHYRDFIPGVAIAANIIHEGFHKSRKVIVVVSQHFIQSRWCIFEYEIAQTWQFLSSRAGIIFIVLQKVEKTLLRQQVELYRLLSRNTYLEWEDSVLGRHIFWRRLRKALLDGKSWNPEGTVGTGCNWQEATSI
Target sequence (Q99836 whole entry, looked up): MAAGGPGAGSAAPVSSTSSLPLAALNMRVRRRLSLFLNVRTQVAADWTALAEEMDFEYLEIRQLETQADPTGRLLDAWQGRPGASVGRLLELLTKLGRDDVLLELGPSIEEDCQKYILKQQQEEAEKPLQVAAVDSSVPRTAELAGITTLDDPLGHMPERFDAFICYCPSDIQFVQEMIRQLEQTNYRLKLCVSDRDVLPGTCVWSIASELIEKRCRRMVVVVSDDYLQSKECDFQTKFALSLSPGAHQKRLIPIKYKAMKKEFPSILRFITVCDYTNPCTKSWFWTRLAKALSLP
GC-A act = GC-A stimulated cGMP production enhancers – HEK293 GC-A cells, cGMP TR-FRET, EC30 ANP, primary screen; Atrial natriuretic peptide receptor 1 (Homo sapiens), P16066; 0% at EC30 ANP, 100% saturating ANP; activation, % at 10 µM; 0.14% of 370,000 active; in the data active means activation above about 40%
NOD2-RIPK2 inh = NOD2-RIPK2 binding disruptors in cells, primary screen, fluorescence, CHO cells, BLA complementation; Receptor-interacting serine/threonine-protein kinase 2 (Homo sapiens), O43353; CCF4 ratio; inhibition, % at 4.98 µM; 0.38% of 360,000 active; in the data active means inhibition above about 21%;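 further: 0% = vehicle only and 100% = reference blocker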
GC-B act = human GC-B receptor activators, primary screen, HEK293 GC-B cells, cGMP TR-FRET, EC30 CNP; Atrial natriuretic peptide receptor 2 (Homo sapiens), P20594; 0% at EC30 CNP, 100% saturating CNP; activation, % at 10 µM; 0.11% of 370,000 active;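 active means activation at 10 µM reaching about 35% in either raw or pattern-adjusted values, limit read from the data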
Neddylation inh = inhibitors of cullin neddylation, primary screen, biochemical, TR-FRET, uHTS, NAE and Ubc12. NEDD8-conjugating enzyme Ubc12 (Homo sapiens) + NEDD8-activating enzyme E1 regulatory …. inhibition, % at 25 µM. 0.58% of 360,000 active; in the data active means inhibition above about 36%
NOD2-RIPK2 conf = NOD2-RIPK2 binding disruptors, retest, confirmation, fluorescence, CHO cells, BLA complementation, triplicate. inhibition, % at 4.98 µM. 70% of 1,200 active. CCF4 FRET. shares compounds with NOD2-RIPK2 inh;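 active means mean inhibition across replicates above a set limit taken from the earlier primary screen, cut at about 21% in these data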;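 further: 0% = DMSO-only wells and the high end = clavulanate BLA-blocked wells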
NOD2 BLA counter = NOD2-RIPK2 counterscreen BLA reporter activity; 57% of 1,200 active; shares compounds with NOD2-RIPK2 inh; inhibition, % at 4.98 µM; AID 624371; CHO BLA reporter, CCF4 FRET ratio;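 active means mean inhibition above the low-control mean inhibition plus three low-control SD, cut at about 11% in these data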;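 further: 0% = DMSO only wells and 100% = clavulanate high control wells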
Active calls of the source: *. In the library only some 1.2% were active in any assay of this set; here they are far more common.

For c1ccc(-c2sc3ccccc3c2-c2ccc(OCCN3CCCC3)cc2)cc1 the results were TLR9-MyD88 block -21, GC-A act -5, NOD2-RIPK2 inh 23*, GC-B act -4, Neddylation inh -97, NOD2-RIPK2 conf 10 and NOD2 BLA counter -1.
For CC(C)CN1CC(C)C(=O)N(c2ccccc2)C1=O (configuration not stated) the results were TLR9-MyD88 block -12, GC-A act 6, NOD2-RIPK2 inh -13, GC-B act 2 and Neddylation inh -1.
`Cc1ccnc(N2C(=O)c3ccccc3C2=O)c1` gave TLR9-MyD88 block -1, GC-A act 3, NOD2-RIPK2 inh -13, GC-B act 2 and Neddylation inh -15.
Screening COc1ccc(OC)c(C=Nc2ccccc2-c2nc3ccccc3[nH]2)c1 returned TLR9-MyD88 block 6, TLR4 MyD88 comp 5, GC-A act -28, NOD2-RIPK2 inh 4 and GC-B act -9.
For C[C@@H]1CN([C@H](C)CO)C(=O)CCCn2cc(nn2)CO[C@H]1CN(C)S(=O)(=O)c1ccc(Cl)cc1 the results were GC-A act 1 and GC-B act 0.
Screening CC(C)C[C@H](NC1(C(=O)NC2CCCCC2)CCOCC1)C(=O)NCC(c1ccccc1)c1ccccc1 returned GC-A act -4 and GC-B act -6.
For CCOC(=O)c1c(C)[nH]c(C2=NNC(=Nc3ccc(OCC)cc3)SC2)c1C the results were TLR9-MyD88 block 5, TLR4 MyD88 comp -6, GC-A act 4, NOD2-RIPK2 inh 35*, GC-B act 1, Neddylation inh 11, NOD2-RIPK2 conf -1 and NOD2 BLA counter -6.
Screening O=C(Nc1ccc2c(c1)OCCO2)C(c1ccccc1)n1c(=O)c(-c2cc3ccccc3[nH]2)nc2ccccc21 (configuration not stated) returned GC-A act 2, NOD2-RIPK2 inh 48*, GC-B act -3, NOD2-RIPK2 conf 41* and NOD2 BLA counter 64*.
For Cc1c2cnn(CC(=O)Nc3c(F)c(F)cc(F)c3F)c(=O)c2c(C)n1Cc1ccccc1F the results were TLR9-MyD88 block -4, TLR4 MyD88 comp 17, GC-A act -3, NOD2-RIPK2 inh 24*, GC-B act 5, Neddylation inh 1, NOD2-RIPK2 conf 10 and NOD2 BLA counter -1.
`COC(=O)C[C@H]1CC[C@@H]2[C@@H](COc3ccc(NC(=O)C4CCCCC4)cc3C(=O)N2C)O1` gave GC-A act 0 and GC-B act 16.
Screening CN1C(=O)c2cccc3c(S(=O)(=O)N(C)C)ccc1c23 returned TLR9-MyD88 block 10, GC-A act 5, NOD2-RIPK2 inh 22*, GC-B act 0, NOD2-RIPK2 conf 11 and NOD2 BLA counter 16*.
COc1cc(/C=C2/C(=O)CNC2=O)ccc1O was read as TLR9-MyD88 block 1, TLR4 MyD88 comp 3, GC-A act 14, NOD2-RIPK2 inh -3, GC-B act -4 and Neddylation inh 3.
Nc1nc2ncccn2c1-c1ccc(F)c(F)c1 was read as GC-A act 4, NOD2-RIPK2 inh 28*, GC-B act 0, NOD2-RIPK2 conf 19 and NOD2 BLA counter 20*.
